High-throughput results: PubChem BioAssay, National Center for Advancing Translational Sciences (NCATS)
B2AR arrestin = beta2AR (human) beta-arrestin recruitment activity | beta-arrestin recruitment to beta2AR, cell-based reporter | Potency, µM (top dose mostly 46.1 µM), usual class: activators | 0.02% of 330,000 active | AID 492947; also: nearly all actives have a fitted effect of over 65% in size
Target sequence (P07550 whole entry, looked up): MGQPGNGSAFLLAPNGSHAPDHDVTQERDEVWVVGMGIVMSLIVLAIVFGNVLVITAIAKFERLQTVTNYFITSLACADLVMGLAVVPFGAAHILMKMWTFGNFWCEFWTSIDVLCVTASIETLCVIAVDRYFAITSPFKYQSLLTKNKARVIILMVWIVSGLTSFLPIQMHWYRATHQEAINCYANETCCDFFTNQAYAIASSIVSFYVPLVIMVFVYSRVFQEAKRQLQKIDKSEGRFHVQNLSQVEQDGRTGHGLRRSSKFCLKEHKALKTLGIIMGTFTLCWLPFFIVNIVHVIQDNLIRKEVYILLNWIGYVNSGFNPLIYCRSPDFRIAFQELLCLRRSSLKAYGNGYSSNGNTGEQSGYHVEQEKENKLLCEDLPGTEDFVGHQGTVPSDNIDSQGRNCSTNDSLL
RGS4 inhibitor = inhibitors of human regulator of G protein signaling 4; P49798; 0.039% of 390,000 active; Potency, µM (top dose mostly 114 µM), usual class: inhibitors; Transcreener GDP fluorescence polarization, RGS4-accelerated GTP hydrolysis; also: nearly all actives have a fitted effect of over 75% in size
Target sequence (P49798 whole entry, looked up): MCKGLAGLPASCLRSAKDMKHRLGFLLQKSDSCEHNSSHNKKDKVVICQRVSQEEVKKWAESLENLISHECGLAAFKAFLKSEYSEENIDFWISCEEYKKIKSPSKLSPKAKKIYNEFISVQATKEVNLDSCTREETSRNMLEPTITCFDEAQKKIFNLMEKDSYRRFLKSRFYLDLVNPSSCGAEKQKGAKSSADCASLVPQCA
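MLSMR compounds (23 nl, pin-transferred) preincubated 10 min at room temperature with a 500nM (2x) first reagent, then RGS4 at 900nM (2x) plus Transcreener GDP mix added; fluorescence polarization (620/688 nm) read before and after 90 min at 30 °C.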
D3 ag = activates the human D3 dopamine receptor; D3R DiscoveRx beta-arrestin cells, luminescence, 90 min; 0.58% of 410,000 active; max activation, %; in the data active = max activation above about 30%
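Agonist mode: compounds and dopamine controls were applied to plated cells for 90 min at 37 degrees C after an overnight attachment at 1500 cells/well. Luminescent read-out followed 30 - 60 minutes at room temperature with DiscoveRx detection reagent.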
BRCA1 expr up = BRCA1 expression activation; MCF7-BRCA1-FFLuc reporter, luminescence, 48 h; response scale: scaled: vehicle 0%, 10 µM genistein 100%; Potency, µM (doses to about 46.1 µM), most hits filed as activators; 1.1% of 380,000 active; also: nearly all actives have a fitted effect of over 80% in size
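Reporter cells (MCF7, BRCA1 promoter-firefly luciferase) received library compounds across a concentration series for 48 h. End-point luminescence was measured and concentration-effect curves derived after normalization.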
DRD3 antagonist = antagonists of human D3 dopamine receptor | AID 652054 | P35462 | D3R cells, DiscoveRx beta-arrestin luminescence, antagonist mode; active compounds read low | max response, negative = inhibition, % | 2.5% of 360,000 active; in the data active = max response below about -50%; inconclusive = no clear call, values can overlap the other calls
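Cells expressing the human receptor were seeded at 1500 cells/well, incubated overnight at 37 degrees C in 5% CO2, then exposed to library compounds with dopamine controls for 90 minutes at 37 degrees C before luminescent detection.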
PTHR1 ag = PTHR1 (human) receptor agonism; Q03431; HEK293 GP2 PTHR1 cells, GloSensor cAMP luminescence, 1 h; Potency, µM (series often up to 115 µM), hits mostly activators; 0.075% of 410,000 active; AID 743266; also: nearly all actives have a fitted effect of over 55% in size
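HEK-293-derived GP2 cells expressing PTHR1 and a GloSensor cAMP reporter, 3,000/well, plated overnight, given luciferin plus IBMX (each 0.5 mM as added) for 1 h at 37 °C, then compound for 1 h at 37 °C. Luminescence was read after 15 min at room temperature.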
Each line names hits and unclear results; the compound was inactive in the other large screens; ! = a repeat was not active. The list is not random: actives were taken first. Their share in the collection is about 3.7%. Unless noted, calls follow the shape of the dose curve; as a rule, active = well fitted curve in the direction sought with a large enough effect; inconclusive = small, poorly fitted or top-dose-only effect, or another doubt; inactive = no such curve, though single readings can be large; an effect the other way counts as inactive or inconclusive.

O=C(CCN1CCN(c2ccc(Cl)cc2)CC1)Nc1ccccc1F	none
Cc1cc(C)n(-c2nc(NC(C)C)nc(NC(C)C)n2)n1	B2AR arrestin 13µM, DRD3 antagonist -51
COC(=O)c1cc(-c2ccc(C)cc2)n[nH]1	BRCA1 expr up 10µM
CN1CCN(c2ncccc2S(=O)(=O)N2CCCCC2)CC1	DRD3 antagonist -67
c1ccc(CCCc2nc(-c3ccccn3)no2)cc1	BRCA1 expr up 7.1µM
O=C(Nc1cccnc1Cl)c1cnn2c1NC(=C1CC1)C=C2C(F)F	none (no result: B2AR arrestin, RGS4 inhibitor, D3 ag, DRD3 antagonist, PTHR1 ag)
COc1ccc(S(=O)(=O)N2C[C@H]3CON(C)[C@H]3C[C@H]2c2ccc(-c3cc4ccccc4o3)cc2)cc1	none (no result: B2AR arrestin, RGS4 inhibitor)
CC1(C)CC(c2nc(-c3ccc([N+](=O)[O-])cc3)cs2)CCO1 (stereo not drawn)	RGS4 inhibitor inconclusive
Nn1c(Cc2ccccc2)nc2ccccc2c1=O	DRD3 antagonist inconclusive (no result: B2AR arrestin)
CCN(CC)CCOc1ccc2nc(N(C)C)sc2c1	DRD3 antagonist -59
COc1cc(NC(=O)c2ccc3snnc3c2)cc(OC)c1	BRCA1 expr up 11µM
Cc1cc(/C=N/NC(N)=S)c(C)n1-c1ccc(Cl)cc1	B2AR arrestin inconclusive, DRD3 antagonist -58
CCOC(=O)Nc1ccc2nc(Sc3ccc(Cl)cc3)sc2c1	none
C=C1C(=C/C=C2\CCC[C@]3(C)[C@@H]([C@H](C)/C=C/[C@H](C)C(C)C)CC[C@@H]23)C[C@@H](O)C[C@@H]1O	none (no result: B2AR arrestin, RGS4 inhibitor, BRCA1 expr up, DRD3 antagonist, PTHR1 ag)
Cc1cc(C)nc(SCc2nc3ncccn3c2Br)n1	DRD3 antagonist -52
Cc1cccc(C)c1OCC(=O)NNC(=O)CCNC(=O)c1ccco1	none
CNCc1c(OCc2ccc(F)cc2)ccc2ccccc12	DRD3 antagonist -60.7
CCNC(=O)NC1(C(=O)N2CCC(Cc3ccccc3)CC2)CCCCC1	none
C#CCN1[C@@H]2CCN(C2)c2cc(Br)ccc2S1(=O)=O	none (no result: B2AR arrestin)
Cc1cccc(CN2CCc3c([nH]c4ccccc34)C2)c1	DRD3 antagonist -90
Cc1cccc(CN2CCN(c3ccccn3)CC2)c1	DRD3 antagonist inconclusive (no result: B2AR arrestin)
CCN(CC)Cc1c(C(=O)N/N=C/c2c(Cl)cccc2Cl)nnn1-c1nonc1N	D3 ag 30
CCS(=O)(=O)N1CCc2cc(C(=O)NCc3ccccc3)ccc21	none (no result: B2AR arrestin, DRD3 antagonist)
CCc1ccc(NC(=O)CCn2c(=O)c3cccn3c3ccccc32)cc1	DRD3 antagonist -54
COc1ccc(OCC(=O)NCC(c2ccc(OC)cc2)N2CCCCC2)cc1 (stereo not drawn)	DRD3 antagonist -61.7
COc1cc2c(C(=O)N3CCN(C)CC3)c(C)oc2cc1Br	none
OC(CCN1CCCCC1)(c1ccccc1)c1ccccc1	none
CCOc1ccc(C2CC(=O)N(Nc3ccc([N+](=O)[O-])cc3[N+](=O)[O-])C2=O)cc1 (stereo not drawn)	DRD3 antagonist inconclusive
Cc1cc(CNC[C@H]2O[C@@H](n3ccc(N)nc3=O)[C@H](O)[C@@H]2O)no1	none (no result: B2AR arrestin, RGS4 inhibitor)
COc1ccccc1N1CCN(C(=O)C(C)CS(=O)(=O)c2ccc3c(c2)NC(=O)CS3)CC1 (stereo not drawn)	none
CC(C)NC(=O)C1(C)CCN1C(=O)c1ccccc1 (stereo not drawn)	none (no result: B2AR arrestin, RGS4 inhibitor)
CN1CCN(c2ccc(CNC(=O)C3(C)Cc4c(-c5ccccc5)ccnc4O3)cc2)CC1 (stereo not drawn)	DRD3 antagonist -62.3 (no result: B2AR arrestin, RGS4 inhibitor)
CCCCCCC#Cc1ccc2c(c1)COc1c3ccccc3nn1-2	BRCA1 expr up inconclusive
c1cc(-c2noc(CC3CCCCC3)n2)ccn1	none
Cn1cnc2cc(NCc3ccc(Cl)cc3)ccc21	BRCA1 expr up 5µM
CCCCNC(=O)c1nc(-c2cc3ccccc3[nH]2)oc1-c1cccc(C(F)(F)F)c1	none (no result: B2AR arrestin, RGS4 inhibitor, BRCA1 expr up)
Cc1ccc(C(=O)Nc2ccon2)cc1S(=O)(=O)N1CCCCCC1	none
Cc1ccc(OCC(=O)Nc2ccc(F)cc2)c([N+](=O)[O-])n1	none
Nc1ccccc1C(=O)NCCCN1CCN(c2cccc(Cl)c2)CC1	DRD3 antagonist -73 (no result: B2AR arrestin)
Cc1ccc(OCC(=O)N2CCc3ccccc3C2)c(Br)c1	BRCA1 expr up 13µM
Cc1ccc(S(=O)(=O)N(C)c2ccc(C(=O)NC3CCCCC3)cc2)cc1	none (no result: B2AR arrestin, RGS4 inhibitor)
O=C(CCC1COc2ccccc2O1)Nc1ccc(Cl)cn1 (stereo not drawn)	DRD3 antagonist -52
COc1ccccc1N1CCN(C(c2ccccn2)c2nnnn2C2CCCCC2)CC1 (stereo not drawn)	DRD3 antagonist -66
O=C(CN1CCCCC1)N1CCc2ccccc21	DRD3 antagonist -85.7
O=C(CSc1n[nH]c(=O)n1C1CC1)Nc1cc(Cl)ccc1Oc1ccccc1	D3 ag 31.8
Cc1noc(C)c1NC(=O)N(C)C[C@H]1Oc2ccc(NC(=O)C3CCCCC3)cc2C(=O)N([C@H](C)CO)C[C@@H]1C	none
c1ccc(CCNc2nc3ccccc3s2)cc1	BRCA1 expr up 11.2µM
O=C(c1cccc(Cl)c1)N1CCN(CCc2ccccn2)CC1	none (no result: B2AR arrestin, BRCA1 expr up, DRD3 antagonist)
CCN(CC)CCNc1ccc(CO)c2oc3cc(Cl)ccc3c(=O)c12	DRD3 antagonist -56 (no result: B2AR arrestin, RGS4 inhibitor)
Cc1nn(CCC(=O)NNC(=S)NCC(C)C)c(C)c1Br	DRD3 antagonist -103.8
Cn1c(CNS(=O)(=O)c2ccc(Cl)cc2)n[nH]c1=S	DRD3 antagonist -60
Oc1ccc(C(O)CNCCCCCCNCC(O)c2ccc(O)c(O)c2)cc1O (stereo not drawn)	none (no result: B2AR arrestin, RGS4 inhibitor, BRCA1 expr up, DRD3 antagonist, PTHR1 ag)
CCOC(=O)c1ccc(S(=O)(=O)N2CCN(c3nc(-c4ccccc4)nc4ccccc34)CC2)cc1	none (no result: B2AR arrestin, D3 ag, DRD3 antagonist, PTHR1 ag)
CCC1Nc2ncnc(N3CCOCC3)c2N(Cc2ccccc2)C1=O (stereo not drawn)	none
COc1ccc(C2(CNC(=O)CCC(=O)O)CCCC2)cc1OC	DRD3 antagonist -51
CCOC(=O)CCN(Cc1ccccc1)S(=O)(=O)c1csc(C(N)=O)c1	none
COc1ccc(S(=O)(=O)NCC(c2ccco2)N2CCOCC2)cc1OC (stereo not drawn)	none (no result: B2AR arrestin, BRCA1 expr up, DRD3 antagonist)
COc1ccc(CP(=O)(c2ccccc2)c2ccccc2)cc1	none
CC1(C(=O)NCCC(F)(F)F)Cc2c(-c3cccc(C(N)=O)c3)ccnc2O1 (stereo not drawn)	DRD3 antagonist -59.3 (no result: B2AR arrestin, RGS4 inhibitor)
Cc1ccc(Nc2nc(C)cs2)cc1	BRCA1 expr up 2.5µM
C[C@]12CCC(=O)C=C1CC[C@@H]1[C@@H]2[C@@H](O)C[C@@]2(C)[C@H]1CC[C@]2(O)C(=O)COC(=O)CCC(=O)O	DRD3 antagonist -60.8!
